Source: PubChem BioAssay
This excerpt belongs to a sample that is enriched for hits.
Pf apPOL inh = Pf-apPOL DNA polymerase inhibition | hit rate 0.25% among 210,000 | Recombinant Pf-apPOL, molecular beacon fluorescence, 1.5 h | inhibition, % at 10 µM | AID 1794808
mHTT-CaM PPI inh = disrupts binding of mutant huntingtin to calmodulin; hit rate 3.6% among 190,000; AlphaScreen His-mHTT/GST-CaM binding, luminescence; inhibition, % at 15 µM;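 also: 0% = both proteins with DMSO and 100% = one protein alone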
Target sequence (P42858 whole entry, looked up, stated change not applied): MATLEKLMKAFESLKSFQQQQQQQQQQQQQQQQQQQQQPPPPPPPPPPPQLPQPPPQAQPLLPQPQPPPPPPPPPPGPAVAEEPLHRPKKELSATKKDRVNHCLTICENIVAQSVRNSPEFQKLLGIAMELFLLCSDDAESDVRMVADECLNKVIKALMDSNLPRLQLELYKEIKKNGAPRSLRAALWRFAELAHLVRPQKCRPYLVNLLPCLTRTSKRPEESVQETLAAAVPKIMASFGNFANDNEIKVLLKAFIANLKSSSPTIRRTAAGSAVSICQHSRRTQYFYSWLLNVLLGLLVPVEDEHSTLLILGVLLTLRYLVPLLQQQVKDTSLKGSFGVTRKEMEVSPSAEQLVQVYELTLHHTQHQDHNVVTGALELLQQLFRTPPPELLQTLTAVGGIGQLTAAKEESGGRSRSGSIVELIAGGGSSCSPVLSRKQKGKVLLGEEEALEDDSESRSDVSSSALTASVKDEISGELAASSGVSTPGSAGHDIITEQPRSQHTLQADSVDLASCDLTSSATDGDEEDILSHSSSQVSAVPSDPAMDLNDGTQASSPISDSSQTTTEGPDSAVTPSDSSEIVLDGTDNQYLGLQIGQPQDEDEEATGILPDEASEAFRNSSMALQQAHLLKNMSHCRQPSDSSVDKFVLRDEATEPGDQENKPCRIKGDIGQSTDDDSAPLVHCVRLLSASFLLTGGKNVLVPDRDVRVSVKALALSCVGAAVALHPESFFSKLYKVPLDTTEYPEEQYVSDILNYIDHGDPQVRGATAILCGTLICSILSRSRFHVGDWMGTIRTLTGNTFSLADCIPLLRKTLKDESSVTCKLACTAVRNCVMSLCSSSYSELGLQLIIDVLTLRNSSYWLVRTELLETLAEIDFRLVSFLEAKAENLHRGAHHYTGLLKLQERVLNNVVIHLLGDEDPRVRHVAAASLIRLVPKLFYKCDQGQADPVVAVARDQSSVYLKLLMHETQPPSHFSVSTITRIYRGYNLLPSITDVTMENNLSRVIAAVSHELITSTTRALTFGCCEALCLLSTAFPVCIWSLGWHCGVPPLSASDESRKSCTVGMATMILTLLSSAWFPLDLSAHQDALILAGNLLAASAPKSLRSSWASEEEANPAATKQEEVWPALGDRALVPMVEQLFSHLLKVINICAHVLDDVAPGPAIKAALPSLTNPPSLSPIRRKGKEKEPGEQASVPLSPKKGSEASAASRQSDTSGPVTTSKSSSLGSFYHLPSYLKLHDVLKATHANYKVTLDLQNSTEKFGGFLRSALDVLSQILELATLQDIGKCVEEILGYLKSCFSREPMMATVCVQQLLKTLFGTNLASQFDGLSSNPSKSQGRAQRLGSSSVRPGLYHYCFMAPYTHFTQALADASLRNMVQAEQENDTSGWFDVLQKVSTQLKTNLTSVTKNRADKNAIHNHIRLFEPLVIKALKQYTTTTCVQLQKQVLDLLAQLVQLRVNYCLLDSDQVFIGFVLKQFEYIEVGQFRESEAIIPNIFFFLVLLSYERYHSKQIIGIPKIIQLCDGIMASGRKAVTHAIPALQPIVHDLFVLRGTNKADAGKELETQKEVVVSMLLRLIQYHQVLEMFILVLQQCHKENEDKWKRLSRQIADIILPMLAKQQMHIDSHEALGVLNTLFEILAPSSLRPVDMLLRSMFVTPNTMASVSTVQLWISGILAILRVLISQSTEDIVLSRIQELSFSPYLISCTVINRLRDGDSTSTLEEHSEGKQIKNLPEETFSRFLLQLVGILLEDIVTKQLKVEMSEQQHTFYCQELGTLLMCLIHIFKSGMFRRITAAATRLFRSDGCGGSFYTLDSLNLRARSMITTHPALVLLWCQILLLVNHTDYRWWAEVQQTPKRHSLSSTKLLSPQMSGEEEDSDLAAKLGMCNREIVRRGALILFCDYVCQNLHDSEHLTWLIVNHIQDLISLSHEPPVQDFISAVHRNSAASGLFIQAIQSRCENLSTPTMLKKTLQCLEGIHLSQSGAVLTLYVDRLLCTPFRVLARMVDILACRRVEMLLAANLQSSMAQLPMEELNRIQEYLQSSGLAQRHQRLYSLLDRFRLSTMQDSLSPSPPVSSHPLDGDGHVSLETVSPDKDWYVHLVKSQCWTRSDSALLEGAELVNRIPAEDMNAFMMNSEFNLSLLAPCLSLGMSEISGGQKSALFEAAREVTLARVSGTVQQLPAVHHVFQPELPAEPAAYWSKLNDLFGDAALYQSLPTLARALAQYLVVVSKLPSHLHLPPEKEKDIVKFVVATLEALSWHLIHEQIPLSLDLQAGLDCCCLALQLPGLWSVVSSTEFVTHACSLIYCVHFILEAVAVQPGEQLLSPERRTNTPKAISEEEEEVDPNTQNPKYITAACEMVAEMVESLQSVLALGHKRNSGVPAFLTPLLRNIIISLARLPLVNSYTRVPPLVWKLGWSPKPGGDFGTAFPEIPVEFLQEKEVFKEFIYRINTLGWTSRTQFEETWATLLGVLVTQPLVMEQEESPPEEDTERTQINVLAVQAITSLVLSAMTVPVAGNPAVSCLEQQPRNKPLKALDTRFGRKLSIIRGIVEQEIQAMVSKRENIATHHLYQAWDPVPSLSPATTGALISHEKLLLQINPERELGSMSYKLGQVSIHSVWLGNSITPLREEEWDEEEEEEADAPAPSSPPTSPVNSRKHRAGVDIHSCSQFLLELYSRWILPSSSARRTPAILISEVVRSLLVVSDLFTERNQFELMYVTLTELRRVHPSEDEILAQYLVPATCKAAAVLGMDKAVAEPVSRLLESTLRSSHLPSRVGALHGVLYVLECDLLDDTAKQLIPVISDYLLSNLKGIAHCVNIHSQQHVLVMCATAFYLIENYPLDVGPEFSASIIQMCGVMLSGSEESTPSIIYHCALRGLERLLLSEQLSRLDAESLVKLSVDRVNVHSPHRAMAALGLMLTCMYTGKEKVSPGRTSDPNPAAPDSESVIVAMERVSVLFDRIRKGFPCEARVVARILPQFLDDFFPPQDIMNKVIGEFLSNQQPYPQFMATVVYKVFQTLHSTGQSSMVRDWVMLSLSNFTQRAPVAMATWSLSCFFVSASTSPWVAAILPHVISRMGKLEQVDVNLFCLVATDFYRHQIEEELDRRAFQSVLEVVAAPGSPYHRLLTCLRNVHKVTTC
* = called active by the depositor; i = inactive; / = no result given; ! = a repeat was not active. Rule as the data show it: active = inhibition above about 50%; inactive = the rest.

SMILES	Pf apPOL inh	mHTT-CaM PPI inh
CCCc1cc(=O)n2[nH]c(Cc3ccccc3)c(-c3ccccc3OC)c2n1	2	0
O=C(Nc1ccc(F)c(Cl)c1)c1cc([N+](=O)[O-])nn1Cc1ccccc1	-7	92*
C=C(C)COc1ccc2c(C)c(-c3cc(OC)ccc3OC)c(=O)oc2c1	-5	-16
C/C=C(\C)CN1CCN(C/C=C/c2ccccc2)CC1	7	7
Oc1cc(O)c2ncccc2c1	1	100*
CC(=O)c1ccc2c(c1)C1C=CCC1C(c1ccc(Cl)cc1Cl)N2 (configuration not stated)	6	37
Oc1ccccc1-c1cc(C(F)(F)F)nc(-c2ccccc2)n1	1	-7
O=C1C(=O)N(C(c2ccccc2)c2ccccc2)c2ccccc21	0	92*
O=S(=O)(NCC#CCN1CCc2ccccc2C1)c1cccs1	0	-6
Cc1cccc(C(=O)N2CCC(=O)N([C@H](COCc3ccccc3)Cc3ccccc3)CC2)c1	-6	65*!
O=C(O)c1cc2c3c(c1)C1C=CCC1C(c1ccccc1F)N3CC1CC=CC21 (configuration not stated)	-7	70*
Cc1nc2c(oc3nc(-c4ccco4)c4c(c32)CC(C)(C)OC4)c(-c2ccccc2)c1C(=O)O	-2	49
Cc1ccnc(NC(c2cccc(O)c2)c2ccc3ccc(C)nc3c2O)c1 (configuration not stated)	-5	93*
N#CC(=Cc1[nH]c2ccccc2c1O)C(N)=NC1CCCCC1	0	92*
O=[N+]([O-])c1cc2c(cc1CN1CCN(c3ccc(F)cc3)CC1)OCO2	0	30
Cc1c(Cl)cccc1NC(=O)C(=O)NCCN1CCOCC1	-4	0
CC(=O)c1c(C)oc2c1c1c(c3ccccc32)OCN(C2CC(C)(C)NC(C)(C)C2)C1	7	78*
COc1ccc(CN2CCc3cc(OC)c(OC)cc3C2)cc1OC	7	-2
CCOc1ccc2sc(C=NCc3ccc(F)cc3)c(O)c2c1	2	45
COc1cc(S(=O)(=O)N2CCN(c3ccc(C)c(C)c3)CC2)c(OC)cc1Br	1	59*
COc1ccc(C2=NC(C)(C)N(CC(=O)Nc3cccc(Cl)c3)C2=O)cc1	1	25
O=C(/C=C/c1ccc(-c2ccccc2)o1)c1cccs1	1	28
COc1ccc2[nH]cc(CCN3CC(C(=O)Nc4ccc(C)cc4C)CC3=O)c2c1 (configuration not stated)	-3	12
CCCNC(=O)c1cc(C)nc2ccc(Cl)cc12	-3	2
CCOC(=O)C1C(=O)C=C(c2ccc(C)cc2)CC1c1ccco1 (configuration not stated)	-4	-12
SMILES	Pf apPOL inh	mHTT-CaM PPI inh
O=C(O)C1CSC(c2ccc(OCc3ccc(F)cc3)cc2)N1 (configuration not stated)	-3	-11
O=C1Nc2ccc(Cl)cc2/C1=c1\sc2n(c1=O)CN(c1cccc(Br)c1)CN=2	-6	52*
CC(C)(C)C(=O)NC(Nc1ccc([N+](=O)[O-])cc1)C(Cl)(Cl)Cl (configuration not stated)	16	12
COCCN=C1Nc2ccccc2NC12CCCN(C(=O)c1n[nH]c3c1CCCC3)C2 (configuration not stated)	-2	-2
CC(C)(C)c1ccc(C(=O)N2CCC(=O)N([C@H](COCc3ccc(Cl)cc3)Cc3ccccc3)CC2)cc1	-1	48
CC1(C)Oc2ccc(Br)cc2C2CC(c3cccs3)=NN21 (configuration not stated)	-3	59*
CNC(=O)c1c(NC(C)=O)sc2c1CCCCC2	-40	-2
CCCN(CCC)S(=O)(=O)c1ccc(C(=O)Nc2nc(-c3ccccn3)cs2)cc1	-7	88*
Cc1cc(OCC(=O)Nc2ccc(F)cc2Cl)nc(N2CCCC2)n1	-1	1
Cc1cccc(Cn2c3c(c(C)c2C(=O)NCc2ccccn2)CCCC3)c1	4	86*
Cc1ccccc1NC(=O)c1c(O)c2cccc3c2n(c1=O)CC3	-6	0
O=S(=O)(O)c1cc(Br)ccc1I	-14	/
Cc1ccnc(Nc2nc(-c3ccc(Cl)cc3)cs2)c1	-3	2
CC(C)CN1CCc2nc(N3CCOCC3)nc(Oc3ccccc3F)c2C1	0	22
CCc1nnc(NC(=O)c2ccc(S(=O)(=O)N3CCc4ccccc4C3)cc2)o1	-6	55*
OCCn1c(-c2ccc(F)cc2)csc1=Nc1ccccc1	-6	43
Clc1cc2nc(-c3ccco3)c(-c3ccco3)nc2cc1Cl	-5	100*
COc1ccc(OCC(=O)N2CCC3(CC2)Nc2cccnc2NC3=NC(C)(C)C)cc1	-1	16
NC(=O)c1nn2c(C(F)(F)F)cc(-c3ccc(Cl)cc3)nc2c1Cl	1	0
CN(C)c1ccc(Nc2c([N+](=O)[O-])cc([N+](=O)[O-])c3cccnc23)cc1	-12	87*
COc1cccc(C2=CC(c3cccc(OC)c3OC)n3nnnc3N2)c1 (configuration not stated)	-8	-6
C=CCN1C(=O)CNC12CCN(C(=O)C1CCC1)CC2	-1	1
COc1ccc(N(C(=O)CC2CCCCC2)C2C=CS(=O)(=O)C2)c(OC)c1 (configuration not stated)	-4	5
CN(C)c1ccc(CN2CCc3nc(N4CCN(c5ncccn5)CC4)ncc3C2)cc1	-3	100*
CCOC(=O)Oc1ccc2c(=O)c(Oc3ccccc3Cl)coc2c1	-3	28
SMILES	Pf apPOL inh	mHTT-CaM PPI inh
Cc1ccnc(NC(=O)Cn2cccc2-c2nc(-c3ccccc3)cs2)c1	-1	54*
Nc1c(Br)cc(Cl)c2c1C(=O)c1ccccc1C2=O	5	18
COc1cccc(NC(=O)Nc2nnc(Cc3ccc(Cl)cc3)s2)c1	-3	0
CN1C(=O)CCC2(CN(C)S(=O)(=O)c3ccccc3F)CCCC12 (configuration not stated)	-4	-17
CC(C)(C)C(=O)N1CCC[C@]2(CC[C@H](CCC#N)O2)C1	0	0
COC(=O)[C@H]1N[C@@H]([C@@H](NC(=O)COc2ccccc2)C(=O)NCc2ccsc2)SC1(C)C	0	-3
COc1ccccc1C(=O)Nc1ccccc1NC(=O)c1ccccc1OC	2	-9
Cc1ccc(N2NC(=O)/C(=C\c3ccc(Cl)cc3)C2=O)cc1Cl	0	11
COc1ccc(OC)c(C=C2Oc3c(ccc4c3CN(Cc3ccncc3)CO4)C2=O)c1	-5	16
FC(F)(F)c1nnc2ccc(N3CCOCC3)nn12	/	-4
Nc1cc(Oc2ccc(O)c(N)c2)ccc1O	3	90*
O=C(Nc1ccc(N2CCOCC2)c(Cl)c1)c1ncn[nH]1	2	82*
